Giardia kill: Small Molecules that selectively kill Giardia lamblia: qHTS. Giardia lamblia trophozoite viability. activity change, % at 7.66 µM, hits read low. hit rate 0.15% among 340,000. AID 540267, 2011; in the data active = activity change below about -80%; inconclusive = between about -30% and that limit;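 note: parasites exposed to compound for two days anaerobically before the ATP read; % is set by controls: 0 for no effect and ±100 for the full control effect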
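Media and compound were dispensed first, then trophozoites at 100 cells/well; plates sat 48 hrs at 37 deg C without oxygen before ATP luminescence reagent was added and read after 15-30 min at room temperature.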
B2AR arrestin: qHTS assay of beta-arrestin-biased ligands of beta2-adrenergic receptor. AID 492947, 2010. Potency, µM (top dose mostly 46.1 µM), for the others: top-dose activation, most hits filed as activators. hit rate 0.02% among 330,000. beta-arrestin recruitment to beta2AR, cell-based reporter;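 note: potency is the fitted concentration of half-maximal effect; 0% = DMSO controls and full agonism = EC100 isoproterenol or metaproterenol; nearly all actives have a fitted effect of over 65% in size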
Target sequence (P07550 whole entry, looked up): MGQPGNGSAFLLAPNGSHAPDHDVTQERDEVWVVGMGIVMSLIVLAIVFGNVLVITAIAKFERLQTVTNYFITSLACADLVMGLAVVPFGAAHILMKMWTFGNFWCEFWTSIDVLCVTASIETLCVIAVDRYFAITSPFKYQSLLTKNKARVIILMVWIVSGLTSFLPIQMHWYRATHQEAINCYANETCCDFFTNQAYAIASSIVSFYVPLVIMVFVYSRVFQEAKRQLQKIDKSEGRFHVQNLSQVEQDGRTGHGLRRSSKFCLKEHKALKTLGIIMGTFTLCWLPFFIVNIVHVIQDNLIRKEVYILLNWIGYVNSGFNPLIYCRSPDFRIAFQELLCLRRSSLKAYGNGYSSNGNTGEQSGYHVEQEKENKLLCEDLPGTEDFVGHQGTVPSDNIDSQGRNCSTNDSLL
uPA surface inh: qHTS for Inhibitors of Cell Surface uPA Generation. hit rate 0.31% among 330,000. Potency, µM (top dose mostly 38.3 µM), without a hit: at the highest dose activity change, negative = inhibition, actives largely listed as inhibitors. AID 540303, 2011. cell surface uPA generation assay, qHTS; active = well fitted inhibition curve with a large enough effect; inconclusive = small, poorly fitted or top-dose-only effect; inactive = no such curve, though single readings can be large or run the other way; tested in mouse RAW 264.7 cells; note: potency is the fitted concentration of half-maximal effect; % is set by controls: 0 for no effect and ±100 for the full control effect; nearly all actives have a fitted effect of over 55% in size
Mito fusion act: qHTS Assay for Small Molecule Inhibitors of Mitochondrial Division or Activators of Mitochondrial Fusion. S. cerevisiae fusion-defective mutant growth rescue, CellTiterGlo 48 h. Potency, µM (series often up to 46.1 µM), inactives show top-dose growth rescue (activation), hits mostly activators. hit rate 0.23% among 320,000. AID 485298, 2010; note: potency is the fitted concentration of half-maximal effect; % of control where 0% means no effect; nearly all actives have a fitted effect of over 45% in size
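Temperature-sensitive fusion-defective S. cerevisiae (e.g. fzo1-1, mgm1-5) were grown with compound in YPEG medium (3% ethanol, 3% glycerol) for 48 hours at 37C. Growth rescue was measured as viability by CellTiterGlo luminescence after 10 minutes at ambient.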
p53 reactivation: qHTS assay for re-activators of p53 using a Luc reporter. H1299 p53-A138V BP100-luciferase reporter, luminescence, 24 h. Potency, µM (top dose mostly 92.2 µM), for inactives: top-dose activity change, positive = activation, actives largely listed as activators. hit rate 0.063% among 320,000; note: potency is the fitted concentration of half-maximal effect; % of control where 0% means no effect; nearly all actives have a fitted effect of over 45% in size
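p53-null H1299 cells stably carrying temperature-sensitive p53-A138V and a BP100-luciferase reporter were pinned with compounds (4-point, 1:5 series) and held 24 hrs at 37 deg C. Luminescence was read 10 min after detection reagent.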
ClpP mod: qHTS Assay for Activators of ClpP | purified B. subtilis ClpP, FRET peptide cleavage, 20 min | Potency, µM (top dose mostly 57.5 µM), for the others: at the highest dose activity change, negative = active | hit rate 1.9% among 340,000 | AID 651965, 2013; active = well fitted falling curve with a large enough effect; inconclusive = small, poorly fitted or top-dose-only effect; inactive = no such curve, though single readings can be large or run the other way; note: potency is the fitted concentration of half-maximal effect; the source files actives as falling curves though it sought activators and does not explain the sign; nearly all actives have a fitted effect of over 65% in size
Target sequence (P80244 whole entry, looked up): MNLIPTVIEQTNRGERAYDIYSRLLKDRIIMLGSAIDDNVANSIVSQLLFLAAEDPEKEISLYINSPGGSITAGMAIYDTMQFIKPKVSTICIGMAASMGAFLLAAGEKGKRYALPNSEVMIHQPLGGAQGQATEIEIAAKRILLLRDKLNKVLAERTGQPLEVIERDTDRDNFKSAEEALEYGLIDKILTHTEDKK
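Purified B. subtilis ClpP, 10 microg/mL final in Tris/HCl pH8 with KCl, BSA, glycerol and Tween-20, cleaved an Abz/nitrotyrosine-quenched decapeptide. Fluorescence (ex 320, em 430) was read at 0 and 20 min at room temperature. Delta was normalized to 5.8 microM ADEP and DMSO/no-enzyme controls.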
* marks the source's active call; other numbers are inactive results; ? = inconclusive; · = not tested or not shown; ! = a repeat was not active. An excerpt weighted towards active compounds, which were near 2.1% of everything screened. Unless noted, calls come from the whole dose curve; as a rule, active = well fitted curve in the direction sought with a large enough effect; inconclusive = small, poorly fitted or top-dose-only effect, or another doubt; inactive = no such curve, though single readings can be large; an effect the other way counts as inactive or inconclusive.

SMILES | Giardia kill | B2AR arrestin | uPA surface inh | Mito fusion act | p53 reactivation | ClpP mod
CC(=O)c1cccc(-c2ccnc3c2CC(C(=O)Nc2ccc(C(C)C)cc2)O3)c1 (configuration not stated) | · | · | · | · | · | 0.6%
C=CCn1c(SCC(=O)NC2CCCC2)nnc1-c1ccncc1 | 5.6 | -0.5% | 9.3% | 2.0% | -3.8% | 25.1µM*
NC(=S)N=Nc1c(O)n(CCCl)c2ccc(Br)cc12 | 2.1 | 0.8% | 2.0% | 1.6% | -5.3% | ·
O=C(O)c1ccc(S(=O)(=O)N[C@H](Cc2ccc(O)cc2)C(=O)O)cc1 | · | -0.4% | · | -2.8% | · | ·
Clc1ncc(C#Cc2ccccc2)c2ncncc12 | 12.9 | · | · | · | · | 3.6%
O=C(Cn1c(-c2ccco2)nc2ccccc21)N1CCCCC1 | 18.7 | -0.6% | -2.1% | -0.6% | 0.3% | 15.8µM*
Cc1ccc(S(=O)(=O)c2[nH]c(-c3ccccc3)nc2SC(C)C(=O)O)cc1 (configuration not stated) | · | · | · | · | · | -3.4%
COc1ccc(-n2nc([N+](=O)[O-])c(=NCCc3cccc(C)c3)n2O)cc1 | -85.5* | 0.1% | -3.3% | 3.3% | 18.1% | ·
CCOc1cc(C(=O)N2CC(=O)Nc3ccc(F)cc3C2c2ccccc2)cc(OCC)c1OCC (configuration not stated) | · | · | · | · | · | -3.2%
Cc1nc2nc(NCc3cccs3)nn2c(C)c1Cl | 2.1 | -0.1% | · | -0.3% | 11.3% | 12.6µM*
C=CCn1c(SCCC(=O)O)nnc1-c1cccs1 | -7.1 | -0.2% | -6.8% | 0.5% | 17.3% | 28.2µM*
CCOC(=O)c1sc(NC(=O)c2cc(-c3ccc(F)cc3)on2)c(C(=O)OCC)c1C | · | · | · | · | · | -19.4%
O=C(CN1C(=O)C(c2ccc(F)cc2)=NC12CCCCCC2)Nc1ccc(F)c(Cl)c1 | · | · | · | · | · | 0.9%
O=C(O)c1cccc(NC(=O)c2ccc(Cl)c(S(=O)(=O)N3CCCCCC3)c2)c1 | -0.3 | -0.3% | 6.31µM* | 1.0% | -5.6% | -1.6%
O=C(CSc1cn(CC(=O)N2CCCCC2)c2ccccc12)NCc1ccc(F)cc1 | · | · | · | · | · | -3.4%
O=C(Nc1ccc(N2CCN(C(=O)c3ccc(Cl)cc3)CC2)cc1)c1ccc([N+](=O)[O-])o1 | -86.8* | 0.1% | -8.0% | -1.7% | -10.2% | -1.0%
CCn1c(-c2ccco2)nc2ccccc21 | -0.6 | 0.4% | -5.5% | 4.7% | ? | 31.6µM*
CCc1nn2c(=O)cc(COC(=O)c3cccs3)nc2s1 | · | · | · | · | · | -3.5%
CCc1cc2c(=O)c(-c3cnn(-c4ccccc4)c3)coc2c(CN2CCOCC2)c1O | 7.6 | 0.3% | -0.6% | -0.5% | 1.9% | ?
O=C(Nc1ccccc1)N(Cc1ccccc1)CC(O)C(F)(F)F (configuration not stated) | -4.4 | -0.1% | 11.2% | 2.2% | -5.3% | 28.2µM*
COc1ccc(-c2ccc(-c3noc(-c4cc(OC)cc(OC)c4)n3)c(OC)n2)cc1 | · | · | · | · | · | 15.8µM*
CC(C)C(NS(=O)(=O)c1ccccc1)C(=O)OCc1cc([N+](=O)[O-])cc2c1OCOC2 (configuration not stated) | 7.1 | -0.1% | -5.2% | 11.1% | 3.6% | 31.6µM*
CCCC(=O)Nc1ccc2c(c1)C(=O)N(CCC(=O)O)C2=O | -16.6 | -0.3% | · | -2.0% | -1.5% | 28.2µM*
Cc1ccc(-c2cc(-c3ccccc3)nc(Cl)n2)cc1 | 8.6 | 0.0% | -1.9% | -4.1% | 14.5% | 28.2µM*
COc1cccc2c1C(=O)/C(=C\c1ccc(N(C)C)cc1)C2 | · | · | · | · | · | 0.1%
SMILES | Giardia kill | B2AR arrestin | uPA surface inh | Mito fusion act | p53 reactivation | ClpP mod
COc1ccccc1CNS(=O)(=O)c1c(C)nc2sc(C)cn2c1=O | · | · | · | · | · | 31.6µM*
COc1ccc(S(=O)(=O)NCCc2sc(-c3cccc(F)c3)nc2C)cc1 | · | · | · | · | · | 3.7%
COc1ccc(NC(=O)Cn2c(=O)cc(C)c3c(C)nn(C)c32)cc1 | · | · | · | · | · | 0.9%
COc1cccc(/C=N/NC(=O)CCc2n[nH]c(=O)[nH]c2=O)c1O | -9.2 | -0.6% | -4.4% | -0.7% | ? | 10µM*
COc1cc(C(=O)NN=Cc2ccc(N(C)C)cc2)cc(OC)c1OC | · | · | · | · | · | -4.5%
Cn1c2ccc(F)cc2c2ncn(Cc3ccco3)c(=O)c21 | -1.7 | -0.2% | · | 2.6% | -5.0% | 25.1µM*
COc1cccc(-c2sc3ccc(OC)cc3c2-c2cc(F)cc(OC)c2)c1 | -11.9 | -0.1% | 9.8% | 7.1% | 16.9% | ?
CC(=O)N1N=C(c2ccc(NS(=O)(=O)c3ccccc3)cc2)CC1c1ccco1 (configuration not stated) | -4.0 | -0.8% | 0.708µM* | 10.3% | -10.4% | 4.2%
Cn1c(SCc2ccc(F)cc2)nc2ccc(C(=O)NCc3cccc(Cl)c3)cc21 | · | · | · | · | · | 2.0%
O=c1[nH]c(CN2CCN(c3ccc(O)cc3)CC2)nc2scc(-c3ccc(Cl)cc3)c12 | 1.0 | 0.3% | 5.01µM* | 9.0% | -2.4% | 1.2%
COc1ccc(C(=O)NCC(c2ccc3c(c2)OCO3)N2CCN(C)CC2)cc1OC (configuration not stated) | · | · | · | · | · | 0.5%
O=C(c1ccc2c(=O)n(CC3CCCO3)c(=S)[nH]c2c1)N1CCN(C(=O)c2ccco2)CC1 (configuration not stated) | -3.7 | · | · | · | · | 4.0%
CCCCN(C)CCCNC(=O)C1CCN(S(=O)(=O)CCC)CC1 | · | · | · | · | · | 0.3%
NC(=O)CSc1nnc(-c2cc(-c3cccs3)nc3ccccc23)o1 | -8.8 | 0.1% | 7.2% | 0.8% | -1.4% | 25.1µM*
COc1cccc(/C=C2\SC(=S)N(NS(=O)(=O)c3ccc(C)cc3)C2=O)c1OC | · | -0.2% | · | 5.01µM* | 5.4% | ·
O=C(c1ccc(Cl)c(S(=O)(=O)N2CCOCC2)c1)N(Cc1nnc(-c2ccccc2Cl)o1)C1CC1 | 9.6 | -0.2% | -11.1% | -2.8% | 4.7% | 22.4µM*
O=C(CSc1nc2[nH]c(=O)cc(O)c2s1)Nc1nccs1 | -21.5 | -0.1% | 3.2% | -9.1% | 4.2% | 31.6µM*
COc1ccc(NC(=O)C(=O)c2cc(C)n(-c3ccc(C)cc3)c2C)cc1Cl | · | · | · | · | · | -4.2%
O=c1c2c([nH]n1-c1ccccc1)C[C@@H](C1CCCCC1)O[C@H]2c1ccc(F)cc1 | · | · | · | · | · | -0.4%
COc1ccc(CCn2c(C)cc(C(=O)CCl)c2C)cc1OC | -2.3 | 0.3% | 8.91µM* | -37.0% | ? | -0.7%

Compound activity: PubChem BioAssay, National Center for Advancing Translational Sciences (NCATS)
